High-throughput results deposited in PubChem by National Center for Advancing Translational Sciences (NCATS).
Shiga toxin inh = A qHTS for Small Molecule Inhibitors of Shiga Toxin | Vero cells, Shiga toxin protein synthesis inhibition reporter | AID 2315, 2010 | inhibition, % at 38.7 µM | hit rate 9.2% among 290,000; in the data active means inhibition mostly above about 28%, no sharp cut-off; inactive means mostly below about 43%
Cycloheximide cs = Cycloheximide Counterscreen for Small Molecule Inhibitors of Shiga Toxin. AID 2314, 2010. max response, %. cell reporter, cycloheximide protein synthesis inhibition counterscreen. hit rate 12% among 300,000; in the data active means max response mostly above about 13%, no sharp cut-off; inactive means mostly below about 14%; further: read at 38.3 µM for the half of the compounds with a filed dose
LmPK inhibitor = qHTS Assay for Inhibitors of Leishmania Mexicana Pyruvate Kinase (LmPK); Q27686; purified LmPK, Kinase-Glo ATP luminescence, 1 h; Potency, µM (titrated, usually from 57.5 µM), actives largely listed as inhibitors; hit rate 0.37% among 290,000; AID 1721, 2009
Target sequence (Q27686 whole entry, looked up): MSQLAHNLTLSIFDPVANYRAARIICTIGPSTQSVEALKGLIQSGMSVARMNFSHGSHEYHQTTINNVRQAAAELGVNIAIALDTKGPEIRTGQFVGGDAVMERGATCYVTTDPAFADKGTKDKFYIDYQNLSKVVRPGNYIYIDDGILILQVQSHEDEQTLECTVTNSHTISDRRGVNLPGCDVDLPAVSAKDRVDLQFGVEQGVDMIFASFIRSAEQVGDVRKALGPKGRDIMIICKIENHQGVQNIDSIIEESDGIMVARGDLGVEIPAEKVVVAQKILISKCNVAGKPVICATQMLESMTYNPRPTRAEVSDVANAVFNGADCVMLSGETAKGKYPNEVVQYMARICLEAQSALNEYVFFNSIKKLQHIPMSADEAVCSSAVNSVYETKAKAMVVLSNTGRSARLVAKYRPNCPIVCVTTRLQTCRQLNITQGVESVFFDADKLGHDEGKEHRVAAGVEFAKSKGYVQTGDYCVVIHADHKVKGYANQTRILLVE
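Purified LmPK (0.1 nM) with 0.5 mM PEP and 0.1 mM ADP in imidazole buffer pH 7.2 with MgCl2/KCl, 1 h at room temperature. ATP formed was read by luciferase luminescence and normalized to no-enzyme and uninhibited controls.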
Pf growth 48h = Primary qHTS for delayed death inhibitors of the malarial parasite plastid, 48 hour incubation. P. falciparum luciferase growth in erythrocytes, 48 h. hit rate 5.9% among 310,000. AID 504832, 2011. Potency, µM (series often up to 28.7 µM), most hits filed as inhibitors
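Luminescence readout; reporter = integrated firefly luciferase in P. falciparum. RBC culture at 2% hematocrit, 0.1% parasitemia final, 37 C/5% CO2; decreased signal taken as growth inhibition.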
Pf growth 96h = Primary qHTS for delayed death inhibitors of the malarial parasite plastid, 96 hour incubation; hit rate 6.9% among 320,000; P. falciparum luciferase reporter growth, 96 h; Potency, µM (titrated, usually from 28.7 µM), most hits filed as inhibitors; AID 504834, 2011
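Readout is luminescence from an integrated firefly luciferase in P. falciparum. Red cells, 2% hematocrit and 0.05% parasitemia final, were cultured with compound through two parasite generations (96 hours) at 37 C, 5% CO2.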
Hits are given with their value; 0 = inactive; ? = inconclusive; - = not tested or not shown; + = active, no number; ! = not active in a repeat; [ ] = dose if it differs, or a comment. The list is not random: actives were taken first. Their share in the collection is about 22%. Unless noted, the call rests on the fitted dose curve; in most records, active means well fitted inhibition curve with a large enough effect; inconclusive means small, poorly fitted or top-dose-only effect, or another doubt; inactive means no such curve, though single readings can be large or run the other way.

SMILES	Shiga toxin inh	Cycloheximide cs	LmPK inhibitor	Pf growth 48h	Pf growth 96h
CCN1CCc2nc(NC(=O)c3ccccc3)sc2C1	0	0	0	0	0
c1ccc(-c2csc(NC3=NCCCCC3)n2)cc1	0	43	0	0	0
C[N+](C)(C)CCN(Cc1ccc(Cl)cc1)c1ccccn1	0	0	0	6.57µM	2.33µM
Cc1ccc(S(=O)(=O)NCc2ccccc2)cc1C(=O)N(C)Cc1ccc(F)cc1	0	0	0	0	0
Cc1cccc(C(=O)N2CCCC(N3CCN(c4ccc(F)cc4)CC3)C2)n1 (configuration not stated)	0	0	0	0	0
Cc1nonc1NC(=O)c1oc2ccc(F)cc2c1C	0	0	0	0	0
C=CCOC(=O)CCCC(=O)NC1CCCCC1	+	0	0	0	0
COc1ccc(-c2noc(CCCC(=O)NCC3CCCO3)n2)cc1 (configuration not stated)	0	0	0	0	?
Cn1c(=O)c2c(nc(N3CCNCC3)n2Cc2ccccc2Cl)n(C)c1=O	0	0	0	0	0
CCN1C(=O)/C(=C\N2CCCc3ccccc32)SC1=S	0	0	0	0	-
Cc1ccc(C(=O)Nc2ccc(SC(F)F)cc2)s1	108.9	50.9	0	0	0
CCNc1ccc2c(Cl)cc(=O)oc2c1	0	19	0	0	?
C#CCOCCOCCOCCNc1nc(N2CCN(C(=O)C(CCC(=O)O)n3cc(C(N)CC(C)C)nn3)CC2)nc(N2CCN(C(=O)C(Cc3cc4ccccc4[nH]3)n3cc(C(N)Cc4ccc(O)cc4)nn3)CC2)n1 (configuration not stated)	0	0	0	0	0
C/C(=N\NC(=O)c1csc2ccccc12)c1ccc(O)cc1	0	18	0	0	-
Cc1cccc(N(C)C(=S)Oc2ccc3ccccc3c2)c1	49	28	0	0	0
Cc1ccc(CC(=O)Nc2ccccc2N2CCOCC2)cc1C	0	0	0	?	-
CC(C)(C)NC(=S)NCCc1ccccc1	75	31	0	0	0
Cc1cc(C)c(C(=O)CSc2nnc(-c3cccnc3)n2C)c(C)c1	0	0	0	12µM	-
Cc1ccccc1OCC(=O)Nc1ccc2[nH]ncc2c1	0	15	0	0	12µM
COc1ccc(NC(=O)CCNS(=O)(=O)c2cccc3nsnc23)c(OC)c1	0	0	0	0	0
COc1ccc(-c2c(-c3cc(OC)cc(OC)c3)n(C)c3ccc(-c4ccc(OC)cc4F)cc23)cc1	-	-	-	0	?
Cc1ccc(NC(CC(=O)c2ccccc2)c2ccc(F)cc2)cc1 (configuration not stated)	69	50	0	0	0
CN1/C(=C\C=N\NC(=O)c2cccnc2)C(C)(C)c2ccccc21	0	0	0	0.59µM	?
O=S(=O)(c1ccc(F)cc1)N1CCN(c2nc(-c3cccc(Br)c3)nc3ccccc23)CC1	0	0	-	-	-
COc1cc(OC)c2ccc(=O)oc2c1C(CC(=O)N1CCCC1)c1ccc2c(c1)OCO2 (configuration not stated)	0	0	0	9.3µM	?
SMILES	Shiga toxin inh	Cycloheximide cs	LmPK inhibitor	Pf growth 48h	Pf growth 96h
Cc1cc(C)n2nc(-c3ccccc3)c(-c3ccccc3)c2n1	0	0	0	0	?
O=C(Cn1nnc2ccccc21)c1ccc(Cl)cc1	54	41	0	0	0
Cc1ccc(OCC(=O)Nc2c(C)ccc3nsnc23)cc1	0	0	0	0	0
CCN1CCN(Cc2ccc(NC(=O)c3cc(NC(=O)c4cc(C)on4)cc(OC)c3)cc2C(F)(F)F)CC1	0	0	0	?	0.52µM
Cc1ccc(S(=O)(=O)Oc2cccc(/C=N/Nc3ccc(C(=O)O)cc3)c2)cc1	25.6	36.6	0	0	0
Nc1c(C(=O)OCC2CCCO2)c2nc3ccccc3nc2n1C1CCCC1 (configuration not stated)	0	0	0	10.4µM	0[5.75 µM]
CCOC(=O)C1(Cc2ccccc2Cl)CCN(S(=O)(=O)N(C)C)CC1	0	0	0	0	0
COc1cccc(C2=NOC(C(=O)N3CCC4(CC3)OCCO4)C2)c1 (configuration not stated)	97	52	0	0	0
COc1cccc(CC2(CO)CCCN(Cc3cn(C)c4ccccc34)C2)c1 (configuration not stated)	0	0	0	?	0
Cc1ccc(CCS(=O)(=O)c2ccc(C(C)(C)C)cc2)cn1	0	0	0	0	0
Cc1ccc(C(=O)O)cc1NC(=S)NCCc1ccccc1	0	0	0	0	?
CN(C)c1ccc(C(=O)Nc2ccc(CN3CCS(=O)(=O)CC3)cc2)cc1	0	36	0	0	0
Cc1nc(C(C)N(C)Cc2c(C(=O)N3CCCCC3)nc3c(C)cccn23)c(C)s1 (configuration not stated)	0	0	0	?	10µM
